High-throughput results as filed in PubChem.
HCMV inh = qHTS Assay for inhibitors of the human cytomegalovirus (HCMV); activity change, negative = inhibition, % at 57.5 µM; hit rate 4.5% among 410,000; AID 1259415, 2018; HFF cells, HCMV-luciferase reporter, 72 h; hits give low values; in the data active = activity change below about -60%; inconclusive = no clear call, values can overlap the other calls; inactive = above about -39%; note: % is set by controls: 0 for no effect and ±100 for the full control effect
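Two-dose cell screen: HFF monolayers treated with compounds and infected with luciferase-expressing HCMV at 1 PFU/cell, 72 h at 37C, then lysed for luciferase measurement.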
Pf growth 48h = Primary qHTS for delayed death inhibitors of the malarial parasite plastid, 48 hour incubation. P. falciparum luciferase growth in erythrocytes, 48 h. Potency, µM (doses to about 28.7 µM), for inactives: at the top dose activity change, negative = inhibition, actives largely listed as inhibitors. hit rate 5.9% among 310,000. AID 504832, 2011; note: potency is the fitted concentration of half-maximal effect; % is set by controls: 0 for no effect and ±100 for the full control effect
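Growth was read as firefly luciferase luminescence after a 48 h, 37 C, 5% CO2 exposure of compounds to reporter-bearing P. falciparum cultures (0.1% parasitemia, 2% hematocrit final) in Albumax-supplemented RPMI 1640.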
Pf growth 96h = Primary qHTS for delayed death inhibitors of the malarial parasite plastid, 96 hour incubation. hit rate 6.9% among 320,000. Potency, µM (highest dose often 28.7 µM), inactives show at the highest dose activity change, negative = inhibition, actives largely listed as inhibitors. P. falciparum luciferase reporter growth, 96 h; note: potency is the fitted concentration of half-maximal effect; % is set by controls: 0 for no effect and ±100 for the full control effect
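Infected RBCs, 2% Hct / 0.05% parasitemia final; luciferase-reporter P. falciparum; cpd 96 h, 37 C, 5% CO2; luciferase detection reagent; luminescence.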
Shiga toxin inh = A qHTS for Small Molecule Inhibitors of Shiga Toxin. Vero cells, Shiga toxin protein synthesis inhibition reporter. inhibition, % at 38.7 µM. hit rate 9.2% among 290,000. AID 2315, 2010; in the data active = inhibition mostly above about 28%, no sharp cut-off; inactive = mostly below about 43%; note: 0% is about no effect
HCV inhibitor = qHTS Assay for Inhibitors of Hepatitis C Virus (HCV); hit rate 3.4% among 340,000; Potency, µM (doses to about 41.8 µM), for inactives: top-dose activity change, negative = inhibition, most hits filed as inhibitors; Huh7.5.1 HCVcc-Cre infection, luciferase reporter, 44 h; AID 651820, 2012; note: potency is the fitted concentration of half-maximal effect; % is set by controls: 0 for no effect and ±100 for the full control effect
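Antiviral activity was scored by luciferase reporter output from cells infected with HCVcc-Cre (~0.5 moi) in presence of compound, 44 h infection period, cells seeded 1,000/well 4 h prior.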
Cycloheximide cs = Cycloheximide Counterscreen for Small Molecule Inhibitors of Shiga Toxin. AID 2314, 2010. cell reporter, cycloheximide protein synthesis inhibition counterscreen. hit rate 12% among 300,000. max response, %; in the data active = max response mostly above about 13%, no sharp cut-off; inactive = mostly below about 14%; note: read at 38.3 µM for the half of the compounds with a filed dose; 0% is about no effect
* marks the source's active call; other numbers are inactive results; ? = inconclusive; . = not tested or not shown; ! = a repeat was not active. Sampled rows, rich in hits. Any-hit rate of the full collection: about 21%. Unless noted, calls come from the whole dose curve; as a rule, active = well fitted inhibition curve with a large enough effect; inconclusive = small, poorly fitted or top-dose-only effect, or another doubt; inactive = no such curve, though single readings can be large or run the other way.

SMILES | HCMV inh | Pf growth 48h | Pf growth 96h | Shiga toxin inh | HCV inhibitor | Cycloheximide cs
CC(=O)C1=C(c2ccc(F)cc2)N(C(C)=O)n2c(nnc2C2CCCCC2)S1 | 8 | . | . | . | . | .
Clc1ccc2nc3ccccn3c2c1 | 8 | 12% | -7% | 73 | 10µM* | 14
N[C@@H]1CC[C@@]23CCCN2C(=O)CCC[C@H]3[C@H]1Cc1ccccc1 | -2 | . | . | . | . | .
CC(C)Cc1ccc(CN2CCCC(NC(=O)CSc3nncn3C)C2)cc1 (stereo not drawn) | -15 | . | . | . | . | .
Cc1cccc(C(=O)NNc2ncnc3c2cnn3C)c1 | 63 | -3% | -72% | 36 | 24% | 30*
Cc1ccc(NC(=O)CSc2nc3ccc(NC(=O)c4ccco4)cc3s2)c(C)c1 | -24 | . | . | . | . | .
Cc1ccc(-n2ncc3c(NCc4cccnc4)ncnc32)c(C)c1 | ? | ? | ? | 8 | 10µM*! | 0
Cc1ccc(NC(=O)Nc2ccc(S(N)(=O)=O)cc2)cc1 | -19 | 31% | 11% | 49* | -20% | 30*
COc1cccc(CNC(=O)CN2CCC(c3nc4ccc(C)cc4[nH]3)CC2)c1 | 10 | -16% | -2% | 12 | 10% | -4
Cc1ccc(-n2nc3ccc(NC(=O)c4cc5ccccc5o4)cc3n2)cc1 | 45 | . | . | . | . | .
CC(=O)NC1(NC(C)=O)CCN(C)CC1 | 8 | 22% | -7% | -3 | 0% | -1
CC1=CC(=O)C(C(C)=Nc2ccccc2[N+](=O)[O-])C(=O)O1 (stereo not drawn) | 0 | . | . | . | -6% | .
N#CC(C#N)=Cc1cc(O)c(O)c(O)c1 | . | 7.6µM* | 11µM* | . | . | .
COC(=O)[C@]12C[C@H](CC(=O)NCc3cccs3)C(=O)N(Cc3ccc4c(c3)OCO4)C1=C[C@H](COCc1ccccc1)O[C@@H]2C | -22 | . | . | . | . | .
CC(C)(C)OC(=O)N[C@H](C(=O)OC(C)(C)C)c1ccccc1 | 10 | 21% | ? | . | ? | .
CCCC(=O)Nc1nc(C(=O)OCC)cs1 | 42 | 61% | -5% | 32 | 1% | 18*
CCOC(=O)c1ccc(Nc2c(-c3ccc(N(C)C)cc3)nc3nc[nH]n23)cc1 | 74 | . | . | . | . | .
Cc1ccc(CNC(=O)Cn2ncc3c(C)n(Cc4ccc(Cl)cc4)c(C)c3c2=O)cc1 | -5 | . | . | . | . | .
COc1cc(C=NCC2OCCc3ccccc32)cc(OC)c1 (stereo not drawn) | 24 | 8% | 9.3µM* | -11 | 23% | -2
Cc1[nH]c2ccc(OC(F)(F)F)cc2c1CCNCc1cccc([N+](=O)[O-])c1 | ? | 1.5µM* | 156% | -4 | ? | -2
COC(=O)C1(O)CC(CC(C)C)=NN1C(=O)c1ccccc1 (stereo not drawn) | ? | 11% | 0.29µM* | 27 | 8% | 9
CC(C)=O | . | -4% | 8% | . | . | .
CC(C)(C)n1ncc2c(=O)n(CC(=O)NCc3ccccc3Cl)cnc21 | 14 | 14% | ? | 64* | 18% | 32*
N#Cc1ccsc1NC(=O)COC(=O)c1cc2ccccc2cc1O | 111 | 64% | 42% | 84* | ? | 31*
COc1ccc(-n2c3c(cc(C#N)c2=O)C(=O)CCC3)cc1 | 22 | -3% | 33% | -6 | 8% | 11
Cc1ccc(S(=O)(=O)N(C)C)cc1NC(=S)N1CCN(Cc2ccc3c(c2)OCO3)CC1 | ? | 18% | 22% | -9 | 13µM* | -1
CCOC(=O)C1=C(C)NC(C)=C(C(=O)OCC)C1C(=O)OCC(=O)N1CCc2ccccc21 | -4 | 10µM* | . | 39 | -11% | -3
COc1ccc(S[C@]2(C(=O)N3CCCC3)CC(=O)N(c3ccc(OC)cc3)[C@@H]2c2ccc(OC)cc2)cc1 | -1 | . | . | . | . | .
